# Test results published in PubChem BioAssay (Tox21).
# Inconclusive results are not listed. A number with no mark means an inactive call. Active and inactive are the calls of the source. The call rests on the fitted dose curve.
# Test: p53 small molecule agonists, cell-based qHTS assay with human liver microsomes (AID 1963577);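 on activation: p53 response element beta-lactamase reporter cells with liver microsomes plus NADPH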
# Conditions: HCT-116 p53RE-bla with human liver microsomes, ratio, 16 h; series mostly up to 66 µM; activation: at the top concentration
# Text: National Center for Advancing Translational Sciences [NCATS]
# Division of Preclinical Innovation [DPI]
# U.S. Environmental Protection Agency [EPA]
# National Institutes of Environmental Health Sciences [NIEHS]
# National Toxicology Program [NTP]
# U.S. Food and Drug Administration [FDA]
# p53, a tumor suppressor protein, is activated following cellular insult, including DNA damage and other cellular stresses. The activation of p53 regulates cell fate by inducing DNA repair, cell cycle arrest, apoptosis, or cellular senescence. The activation of p53, therefore, is a good indicator of DNA damage and other cellular stresses. […] The activation of the reporter gene under culture conditions can be detected by fluorescence intensity.
# Tox21 Assay Protocol Summary:
# The p53RE-bla cells were dispensed at 4,000cells/3ul/well in 1536-well black-clear bottom plates. After the assay plates were incubated at 37 C, 5% CO2 incubator for 5 hours, 23 nL of compounds dissolved in DMSO, positive controls or DMSO only was transferred to the assay plate. Following compound addition, 3 uL of human liver microsomes (XenoTech, Kansas City, KS) at final concentration of 0.5 mg/mL and 1uL of Beta-Nicotinamide adenine dinucleotide 2-phosphate (NADPH) at final concentration of 0.5 mg/mL were transferred to the assay plate. The plates were incubated at 37 C for 16 hours. 1 uL of LiveBLAzer detection mixture was added to each well and the plates were incubated at room temperature in the dark for 2 h.
# On the % scale 0 is the no-effect control and ±100 the full control effect; potency means the concentration at half of the fitted maximal effect.
SMILES,activation,Potency
Cc1cc(S(=O)(=O)O)c(N)cc1Cl,-3.29%,–
CCCCCCCCCCCC[N+](C)(C)CC(=O)[O-],-3.55%,–
C/C=C(/C(=C/C)c1ccc(OC(C)=O)cc1)c1ccc(OC(C)=O)cc1,-1.65% [at 30.3 µM],–
C1COC(NC(C2CC2)C2CC2)=N1,2.4% [at 30.3 µM],–
CC=C(Cl)Cl,2.98%,–
CC(C)c1ccc(C(=O)N=C(N)N)cc1S(C)(=O)=O,-3.73% [at 30.3 µM],–
CCOC(=O)C(=O)OCC,-0.727%,–
COc1cc(OC)nc(NC(=O)NS(=O)(=O)Nc2ccccc2C(=O)N(C)C)n1,-18.8%,–
Cc1cccc(C)c1NC(=O)CN1CCCC1,3.87% [at 30.3 µM],–
CCCCCCCCCCCC(C)=O,-0.92%,–
CC(=O)c1cccnc1,-0.698%,–
Cc1ncc([N+](=O)[O-])n1CC(C)O (stereo not given),6.68% [at 30.3 µM],–
CCOC(=O)CC(CC(=O)OCC)(OC(C)=O)C(=O)OCC,0.415%,–
CCOC(=O)[C@H](O)[C@@H](O)C(=O)OCC,-4.19%,–
CC(=O)N(CC(O)CN(C(C)=O)c1c(I)c(C(=O)NCC(O)CO)c(I)c(C(=O)NCC(O)CO)c1I)c1c(I)c(C(=O)NCC(O)CO)c(I)c(C(=O)NCC(O)CO)c1I (stereo not given),7.13% [at 30.3 µM],–
Cc1nccn1CC1CCc2c(c3ccccc3n2C)C1=O (stereo not given),-1.4% [at 30.3 µM],–
Cc1oc(=O)oc1COC(=O)[C@@H]1N2C(=O)[C@@H](NC(=O)[C@H](N)c3ccccc3)[C@H]2SC1(C)C,-0.584% [at 30.3 µM],–
O=c1[nH]c(=O)c2[nH]c(=O)[nH]c2[nH]1,-6.75% [at 5.99 µM],–
Cc1cc(O)c(C)c(C)c1O,0.874% [at 30.3 µM],–
NC(=O)C1(N2CCCCC2)CCN(CCCC(=O)c2ccc(F)cc2)CC1,-0.648% [at 30.3 µM],–

SMILES,activation,Potency
CC(N)C(=O)OC(C)(C)Cc1ccc(Cl)cc1 (stereo not given),-0.303% [at 30.3 µM],–
CCCCCCC(CO)CCCC (stereo not given),-2.21%,–
C=C(C)C(=O)OCC1CCCO1 (stereo not given),0.865%,–
Clc1cc(Cl)c(Cl)nc1Cl,1.18%,–
C=C1C(CCl)(CCl)C2(Cl)C(Cl)C(Cl)C1(Cl)C2(Cl)Cl (stereo not given),-1.33%,–
CCN(CC)C(=O)Nc1ccc(OCC(O)CNC(C)(C)C)c(C(C)=O)c1 (stereo not given),-6.6% [at 30.3 µM],–
CCC=O,1.04%,–
CCCCC(=O)OCC(=O)[C@H]1[C@H](C)C[C@H]2[C@@H]3C[C@H](F)C4=CC(=O)C=C[C@]4(C)[C@@]3(F)[C@@H](O)C[C@@]21C,-1.11% [at 30.3 µM],–
Cc1occc1C(=O)Nc1ccc(C(=O)N2CCC(F)(F)/C(=C\C(=O)N3CCC(N4CCCCC4)CC3)c3ccccc32)cc1,-8.51% [at 30.3 µM],–
Cc1cc(O)c(C(C)(C)C)cc1C(C)(C)C,-7.85%,–
O=C(CCOCCOCCOCCOCCC(=O)Nc1c(I)cc(I)c(C(=O)O)c1I)Nc1c(I)cc(I)c(C(=O)O)c1I,0.771% [at 30.3 µM],–
Cc1ccc2oc(CN(Cc3ccccc3)C(=O)Nc3c(F)cc(F)cc3F)c(-c3ccc(Cl)cc3)c2c1,-4.38%,–
C=COCC(C)C,-0.757%,–
Clc1ccc2n[nH]nc2c1,–,28.9 µM (active)
CC[C@@H](N)CO,1.31%,–
Cc1cccc(C(=O)O)c1[N+](=O)[O-],2.94%,–
CCCC(=O)O[C@]1(C(=O)CC)CC[C@H]2[C@@H]3CCC4=CC(=O)CC[C@]4(C)[C@H]3[C@@H](O)C[C@@]21C,-8.44% [at 30.3 µM],–
C=Cc1ccccc1C=C,20.6% [at 172 µM],–
OCC(CO)n1cnc(-c2ccc(F)cc2)c1-c1ccnc(Oc2ccccc2)n1,-17.9%,–
NCC1CCC(C(=O)Oc2ccc(CCC(=O)O)cc2)CC1 (stereo not given),1.84% [at 30.3 µM],–
